Measured values published in PubChem BioAssay (NCATS).
Results filed as inconclusive are left out. Activity calls are given as the source filed them. Calls come from the whole dose curve; as a rule, active = well fitted inhibition curve with a large enough effect; inconclusive = small, poorly fitted or top-dose-only effect; inactive = flat fitted curve, though single readings scatter.

system: astro; test: Drug repurposing screens with cells derived from glioblastoma tumor samples (AID 1345199); conditions: viability, ATP luminescence, 48 h; series mostly up to 45.9 µM; activity, negative = cell killing: at the top concentration; note: nearly all actives have a fitted effect of over 40% in size
Description: CD133+ cells were isolated from GBM patient biopsies and cultured as neurospheres. Neurospheres from four patients were used to screen the NCATS pharmaceutical collection (NPC) library of approved drugs and bioactive compounds. […] The neurospheres were incubated with drugs for 48 hours in 1536-well format, then assayed with an ATP content cell viability assay. […] These hits were cherry picked to confirm activity in the four original GBM lines screened plus three other slower growing GMB lines (unable to yield enough cells for a full primary screen). Variable activities of the confirmed primary hits in the different GBM patient lines were observed. The patient line 206 responded to the greatest number of compounds and line 923 responded to the least amount of active compounds.
% is set by controls: 0 for no effect and ±100 for the full control effect; potency is the fitted concentration of half-maximal effect.

| Structure (SMILES) | Potency | activity, negative = cell killing |
| --- | --- | --- |
| COc1cc2c(cc1OC)-c1cc(=Nc3c(C)cc(C)cc3C)n(C)c(=O)n1CC2 | 17.8 µM (active) |  |
| NC(=O)N1c2ccccc2C=Cc2ccccc21 |  | -18.1% (inactive) |
| CCn1nc(C(=O)O)c(=O)c2cc3c(cc21)OCO3 |  | -16.1% [at 21.2 µM] (inactive) |
| CN=C(NC#N)NCCSCc1nc[nH]c1C |  | 10.4% (inactive) |
| CN1C[C@H](C(=O)N[C@]2(C)O[C@@]3(O)[C@@H]4CCCN4C(=O)[C@H](Cc4ccccc4)N3C2=O)C[C@@H]2c3cccc4[nH]cc(c34)C[C@H]21 |  | -24.2% (inactive) |
| CCN(CC)CC(=O)Nc1c(C)cccc1C |  | -19.8% (inactive) |
| C[N+](C)(C)CCCCCCCCCC[N+](C)(C)C |  | -11.3% (inactive) |
| COCCc1ccc(OCC(O)CNC(C)C)cc1 (stereo not given) | inactive |  |
| FC(F)(F)c1ccccc1-n1ccnc1 |  | -12.6% (inactive) |
| Brc1c(NC2=NCCN2)ccc2nccnc12 |  | -15.1% (inactive) |
| N[C@@H](COP(=O)(O)O)C(=O)O |  | -8.6% (inactive) |
| NC(=O)c1ncn([C@@H]2O[C@H](CO)[C@@H](O)[C@H]2O)c1O |  | 1.07% (inactive) |
| COc1ccc(CN(CCN(C)C)c2ccccn2)cc1 |  | -14.8% (inactive) |
| O=c1[nH]c(=O)n([C@H]2C[C@H](O)[C@@H](CO)O2)cc1Br |  | -22.2% (inactive) |
| c1ccc2c(c1)CCCC2C1=NCCN1 (stereo not given) |  | -20.8% (inactive) |
| CCCCNc1c(C(=O)OCC)c(C)nc2c1cnn2CC |  | -18.1% (inactive) |
| NC/C=C/C(=O)O |  | -1.88% (inactive) |
| CCN(CC)CCCN(c1ccccc1)C1Cc2ccccc2C1 | 12.6 µM (active) |  |
| CCN(CC)CCNC(=O)c1cc(S(C)(=O)=O)ccc1OC |  | -11.9% [at 21.2 µM] (inactive) |
| Cc1ccc(/C(=C\CN2CCCC2)c2ccccn2)cc1 |  | -20.2% (inactive) |

| Structure (SMILES) | Potency | activity, negative = cell killing |
| --- | --- | --- |
| Cc1nc2c([nH]1)c(=O)n(C)c(=O)n2Cc1ccco1 |  | -9.2% (inactive) |
| CCCN(CCC)CCc1cccc2c1CC(=O)N2 |  | -12.2% (inactive) |
| CCN(CC)CCOCCOC(=O)C1(c2ccccc2)CCCC1 | 35.5 µM (active) |  |
| CC(C)NNC(=O)c1ccncc1 |  | -9.67% (inactive) |
| CC(C)(C)c1ccc(C(=O)CCCN2CCC(OC(c3ccccc3)c3ccccc3)CC2)cc1 | 12.6 µM (active) |  |
| O=C1NCN(c2ccccc2)C12CCN(CCCC(c1ccc(F)cc1)c1ccc(F)cc1)CC2 | 12.6 µM (active) |  |
| C[C@]12CCC(=O)C=C1CC[C@@H]1[C@@H]2CC[C@@]2(C)[C@H]1CC[C@]2(O)C(=O)CO |  | -14% (inactive) |
| Cc1cccc(C)c1NC(=O)C(C)N (stereo not given) |  | -8.75% [at 21.2 µM] (inactive) |
| CC(N=C(NC#N)Nc1ccncc1)C(C)(C)C (stereo not given) |  | -9.79% (inactive) |
| OC(CCN1CCCCC1)(c1ccccc1)C1CCCCC1 (stereo not given) |  | -20.7% (inactive) |
| CC(C)COCC(CN(Cc1ccccc1)c1ccccc1)N1CCCC1 (stereo not given) | 35.5 µM (active) |  |
| C=CCc1ccccc1OCC(O)CNC(C)C (stereo not given) |  | -24.4% (inactive) |
| CCOC(=O)C1=C(C)NC(C)=C(C(=O)OC)C1c1cccc(Cl)c1Cl (stereo not given) |  | -20.9% (inactive) |
| NC(N)=N/N=C/c1c(Cl)cccc1Cl |  | -28.2% (inactive) |
| CC(=O)[C@]1(O)Cc2c(O)c3c(c(O)c2[C@@H](O[C@H]2C[C@H](N)[C@H](O)[C@H](C)O2)C1)C(=O)c1ccccc1C3=O | 0.398 µM (active) |  |
| Cc1ccc(S(=O)(=O)NC(=O)NN2CCCCCC2)cc1 |  | -0.811% (inactive) |
| CC[N+](C)(C)c1cccc(O)c1 |  | -10.3% [at 21.2 µM] (inactive) |
| O=C(CCCN1CCC(O)(c2cccc(C(F)(F)F)c2)CC1)c1ccc(F)cc1 |  | -29.2% (inactive) |
| COc1ccc(CCN(C)CCCC(C#N)(c2cc(OC)c(OC)c(OC)c2)C(C)C)cc1OC (stereo not given) |  | -14.2% (inactive) |
| CN(C)CCOC(=O)COc1ccc(Cl)cc1 |  | -10.1% [at 21.2 µM] (inactive) |
